APEX1 inh – qHTS Assay for Inhibitors of the Human Apurinic/apyrimidinic Endonuclease 1 (APE1) | recombinant APE1, TAMRA/BHQ-2 abasic DNA cleavage fluorescence | AID 2517, 2012 | 0.35% of 350,000 active | Potency, µM (doses to about 65.8 µM), for inactives: top-dose activity change, negative = inhibition, hits mostly inhibitors;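 further: potency means the concentration at half of the fitted maximal effect; plate controls were vehicle for no effect and reference inhibitor for full effect; nearly all actives have a fitted effect of over 55% in size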
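Step 1: APE1 (0.75 nM) with compound, 15 min RT. Step 2: add 50 nM fluorophore/quencher THF duplex. Step 3: three fluorescence reads 60 s apart (525/598 nm); read 3 minus read 1 = reaction progress.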
RECQ1 helicase – qHTS Assay for Inhibitors of RecQ-Like Dna Helicase 1 (RECQ1). Potency, µM (series often up to 57.3 µM), for the others: at the highest dose activity, negative = inhibition, actives largely listed as inhibitors. RECQ1 DNA unwinding, red fluorescence kinetic read. AID 2549, 2010. ATP-dependent DNA helicase Q1 (Homo sapiens), P46063. 0.54% of 240,000 active;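 further: potency means the concentration at half of the fitted maximal effect; plate controls were vehicle for no effect and no enzyme for full effect; nearly all actives have a fitted effect of over 30% in size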
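RECQ1T1 50 nM; forked duplex (20 bp + 30-nt ss tails) 200 nM, ATP 2 mM final; pH 8.0, 2 mM MgCl2, 2.5 ug/ml poly(dI-dC); 15 min compound preincubation; discontinuous kinetic read over 2 h at RT.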
FEN1 inhibitor – qHTS Assay for the Inhibitors of Human Flap endonuclease 1 (FEN1); P39748; Recombinant FEN1 flap cleavage, fluorescence, 15 min; Potency, µM (highest dose often 114 µM), for inactives: top-dose activity change, negative = inhibition, actives largely listed as inhibitors; 0.35% of 390,000 active; further: potency means the concentration at half of the fitted maximal effect; nearly all actives have a fitted effect of over 65% in size
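FEN1 at 10 nM preincubated with compounds 15 min at room temperature, then flap DNA substrate added at 50 nM final. Signal read at 0 and 15 min; concentration-response fitted with four-parameter Hill equation.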
BLM inh – qHTS Assay for Inhibitors of Bloom's syndrome helicase (BLM); Potency, µM (titrated, usually from 56.1 µM), without a hit: at the highest dose activity change, negative = inhibition, actives largely listed as inhibitors; recombinant BLM DNA unwinding, fluorescence dequenching; AID 2528, 2010; 0.2% of 350,000 active; RecQ-like DNA helicase BLM (Homo sapiens), P54132;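 further: potency means the concentration at half of the fitted maximal effect; plate controls were vehicle for no effect and no enzyme for full effect; nearly all actives have a fitted effect of over 35% in size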
PI5P4K alpha inh – qHTS for Inhibitors of phosphatidylinositol 5-phosphate 4-kinase (PI5P4K) | AID 652105, 2013 | 1.2% of 330,000 active | Phosphatidylinositol 5-phosphate 4-kinase type-2 alpha (Homo sapiens), P48426 | PI5P4Kalpha enzyme, ADP-Glo luminescence, 60 min; active compounds read low | max response, %; active means max response of -50% or lower; inconclusive means between -30% and -50%; inactive means -30% or higher; further: value at the top dose of about 77 µM
Target sequence (P48426 whole entry, looked up): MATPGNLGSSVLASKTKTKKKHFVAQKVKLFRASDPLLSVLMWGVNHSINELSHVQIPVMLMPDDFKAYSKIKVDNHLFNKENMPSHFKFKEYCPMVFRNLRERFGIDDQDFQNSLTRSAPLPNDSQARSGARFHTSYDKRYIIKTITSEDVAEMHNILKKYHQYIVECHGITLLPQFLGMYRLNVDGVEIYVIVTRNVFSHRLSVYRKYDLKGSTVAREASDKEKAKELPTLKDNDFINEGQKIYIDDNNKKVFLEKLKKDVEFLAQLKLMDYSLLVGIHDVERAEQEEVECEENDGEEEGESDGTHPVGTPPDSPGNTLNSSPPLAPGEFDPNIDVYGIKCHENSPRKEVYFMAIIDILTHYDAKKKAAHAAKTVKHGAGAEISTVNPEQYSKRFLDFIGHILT
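ADP-Glo luminescence end-point read after a 60 min room-temperature kinase reaction of PI5P4Kalpha plus substrate, initiated with ATP at 5 microM final. Buffer: 0.038 M HEPES pH 7.4, EGTA, 0.1% CHAPS, 5% DMSO.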
WRN inhibitor – qHTS for Inhibitors of WRN Helicase. Bifunctional 3'-5' exonuclease/ATP-dependent helicase WRN (Homo sapiens), Q14191. WRN helicase unwinding, fluorescent forked duplex, kinetic. Potency, µM (top dose mostly 114 µM), for the others: top-dose activity change, negative = inhibition, usual class: inhibitors. 0.46% of 360,000 active; further: potency means the concentration at half of the fitted maximal effect; nearly all actives have a fitted effect of over 55% in size
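Screening of the MLSMR collection measured strand separation of a quenched forked DNA duplex (100 nM) by 20 nM WRN with 2 mM ATP, all final. Compounds were preincubated with enzyme 15 min at room temperature.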
An asterisk follows results filed as active; i = inactive; ? = inconclusive; · = no result given; ! = not confirmed by another sample; [ ] = remark or other dose. Only some compounds are listed: those with a hit (about 1.5% of all), similar ones and a draw of the others. Unless noted, the call rests on the fitted dose curve; in most records, active means well fitted curve in the direction sought with a large enough effect; inconclusive means small, poorly fitted or top-dose-only effect, or another doubt; inactive means no such curve, though single readings can be large; an effect the other way counts as inactive or inconclusive. Unless noted, on the % scale 0 is the no-effect control and ±100 the full control effect.

SMILES	APEX1 inh	RECQ1 helicase	FEN1 inhibitor	BLM inh	PI5P4K alpha inh	WRN inhibitor
N#Cc1c(=O)c2nc(NCCCO)ncc2n2c(=O)c3ccccc3[nH]c12	?	-14%	?	-20%	-65*	?
O=C(O)c1ccc(NC2=C/C(=N/S(=O)(=O)c3ccccc3)c3ccccc3C2=O)cc1	?	-7%	?	14µM*	?	?
CC/C=C\C/C=C\C/C=C\CCCCCCCC(=O)O	-35%	1.8µM*!	-17%	?	?	18µM*
O=C(O)CCCNc1cc(N2CCC3(CC2)OCCO3)c2noc3c2c1C(=O)c1ccccc1-3	?	-25%	·	-25%	·	·
CC(C)Cn1c(N)c(C(=O)COC(=O)c2cc(-c3ccco3)nc3ccccc23)c(=O)n(C)c1=O	11µM*	20µM*	?	?	-97*	?
CC(=O)Nc1ccc(Sc2ccccc2C(=O)O)cn1	-7%	·	-13%	0%	-56*	-2%
C/C=C\C=C\C(=O)N1CC2(CC(c3cccc(NC(=O)COc4ccc(Cl)cc4)c3)=NO2)C[C@H]1C(N)=O (some centres not stated)	-2%	i	-23%	-9%	-81*	-11%
O=C1C=CC(=O)C(CNc2ccc(C(=O)OCc3ccccc3)cc2)=C1	·	·	-19%	·	-77*	-29%
O=C1CSC(=S)N1/N=C/c1ccc2c(c1)OCCO2	9%	·	5%	-1%	-57*	-31%
O=C1NC(=S)CN1c1ccccc1	2%	i	-31%	-1%	-59*	18%
Cc1ccc(C(=O)O/N=C(\N)c2ccccn2)c(C)c1	13%	·	0%	0%	-57*	-2%
CC1CCN(S(=O)(=O)c2ccc3c(ccc(=O)n3CC(=O)Nc3cccc(F)c3)c2)CC1	·	·	13%	-4%	·	·
Cc1ccc(C2=NOC(=O)/C2=C\C=C\c2ccccc2)cc1	-8%	3%	-12%	-21%	?	35µM*
COc1cc(/C=C2\NC(=S)N(C)C2=O)ccc1O	-2%	i	-18%	-1%	-5	-8%
CCOc1cc(/C=C2/C(=N)N3C(=NC2=O)SN=C3S(=O)(=O)C(C)C)ccc1OC(=O)c1ccco1	12%	·	-8%	-7%	-83*	-26%[11.6 µM]
N#Cc1cc(C#N)c(SCC(=O)N2CC(=O)Nc3ccccc32)nc1N	18%	·	-21%	·	-53*	-15%
COc1cccc(CNC(=O)c2ccc(NC(=O)N3CC(C)Sc4ccccc43)cc2)c1 (configuration not stated)	·	·	4%	-5%	·	·
COc1ccc(/C=C2/C(=O)ON=C2C)cc1Br	7%	·	-4%	-5%	-17	?
O=C(CCCN1C(=O)/C(=C/c2ccccc2Cl)SC1=S)NCCCN1CCOCC1	-10%	·	-7%	1%	6	89µM*
COc1cc(C(Nc2ccccn2)c2ccc3ccc(C)nc3c2O)cc(OC)c1O (configuration not stated)	22%	8%	-20%	-3%	-58*	32µM*
CC(=O)Nc1ccc(SCC(c2ccccc2)N2CCN(C)CCC2=O)cc1 (configuration not stated)	20%	-12%	-3%	4%	·	·

Source: PubChem
